# Laboratory results: PubChem BioAssay (EPA / NIEHS)
# The source made the active and inactive calls. The calls were made as follows: active = hit-call score of the fitted dose curve at least 0.9, where 1 is the maximum; inactive = score below 0.9.
# How the values were obtained:
# [1] = target: Bile acid receptor (Homo sapiens) (UniProt Q96RI1); assay: ATG_IR1_CIS: Attagene CIS-FACTORIAL HepG2 Assay for human Nuclear Receptor Subfamily 1 Group H Member 4 (NR1H4), IR1 submotif (AID 2282946); conditions: IR1 reporter transcription, actives raise or lower the signal
# Method in brief: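 Transient MRTU transfection, HepG2; 24 h dosing; RNA → RT-PCR → 6-FAM primer extension → HpaI digest → capillary electrophoresis fluorescence. Gain/loss of signal fitted relative to DMSO.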
# [2] = ATG_ISRE_CIS: Attagene CIS-FACTORIAL HepG2 Assay for human Interferon Regulatory Factor 1 (IRF1) binding to an Interferon-Stimulated Response Element (ISRE) (AID 2282948); conditions: HepG2 ISRE cis-reporter (Attagene), mRNA transcription readout; actives raise or lower the signal
# Method in brief: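 Quantitation relies on labelled RT-PCR fragments separated by capillary electrophoresis. Human HepG2 cells bearing cis-promoter reporter constructs were treated 24 h; DMSO served as baseline for bidirectional fitting.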
# [3] = ATG_M_32_CIS: Attagene CIS-FACTORIAL HepG2 Assay for M32 Transcription Factor (Internal Marker) (AID 2282949); conditions: HepG2 Attagene cis-factorial M32 reporter, mRNA; actives raise or lower the signal;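 also: background control marker of the multiplexed CIS panel rather than a real target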
# Method in brief: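 Following 24 h chemical exposure of HepG2 cells transiently expressing cis-promoter reporter constructs, reporter transcript levels were determined by RT-PCR with fluorescent labelling and capillary electrophoresis, then fitted bidirectionally against DMSO.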
# [4] = ATG_M_06_CIS: Attagene CIS-FACTORIAL HepG2 Assay for M06 Transcription Factor (Internal Marker) (AID 2282950); conditions: HepG2 Attagene CIS-FACTORIAL M06 internal marker reporter; actives raise or lower the signal
# Method in brief: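 HepG2 cells transiently transfected with cis-regulated multiple reporter transcription units were exposed to chemical for 24 h; reporter mRNA was quantified by RT-PCR, 6-FAM primer labelling, HpaI digestion and capillary electrophoresis, fitted bidirectionally against DMSO.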
# [5] = target: Hypoxia-inducible factor 1-alpha (Homo sapiens) (UniProt Q16665); assay: ATG_HIF1a_CIS: Attagene CIS-FACTORIAL HepG2 Assay for human Hypoxia Inducible Factor 1 (HIF1A) (AID 2282951); conditions: HepG2 Attagene cis-factorial HIF1a reporter transcription; actives raise or lower the signal
# Method in brief: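 RT-PCR/capillary electrophoresis fluorescence readout of reporter transcripts from endogenous-TF-driven cis elements in transfected HepG2 cells, 24 h exposure; activity fitted in both directions against DMSO controls.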
# [6] = target: Hepatocyte nuclear factor 6 (Homo sapiens) (UniProt Q9UBC0); assay: ATG_HNF6_CIS: Attagene CIS-FACTORIAL HepG2 Assay for human Hepatocyte Nuclear Factor 6 (HNF6) (AID 2282952); conditions: HepG2 Attagene cis-factorial HNF6 reporter transcription; actives raise or lower the signal
# Method in brief: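 Reporter mRNA induction or loss in HepG2 after 24 h exposure; transient cis-MRTU transfection; fragments quantified by capillary electrophoresis; bidirectional analysis, DMSO as negative control.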
# [7] = target: Heat shock factor protein 1 (Homo sapiens) (UniProt Q00613); assay: ATG_HSE_CIS: Attagene CIS-FACTORIAL HepG2 Assay for human Heat Shock Transcription Factor 1 (HSE) (AID 2282953); conditions: HepG2 HSE cis-reporter, Attagene RNA transcription; actives raise or lower the signal
# Method in brief: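 HepG2 cells transiently transfected with multiple reporter transcription units under cis-regulatory promoter control, measuring endogenous transcription factor activity. After 24 h chemical exposure, reporter mRNA quantified by RT-PCR, fluorescent labelling, HpaI digestion and capillary electrophoresis; bidirectional fit versus DMSO.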
# [8] = ATG_MRE_CIS: Attagene CIS-FACTORIAL HepG2 Assay for human Metal Responsive Element (MRE) (AID 2282954); conditions: HepG2 MRE cis-reporter transcription, Attagene multiplex; actives raise or lower the signal
# Method in brief: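 HepG2 cells transiently transfected with multiple cis-element reporter units measure endogenous MTF1-driven transcription. After 24 h compound exposure, reporter mRNA is quantified by RT-PCR with 6-FAM labelling, HpaI digestion and capillary electrophoresis; bidirectional fits versus DMSO.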
# [9] = target: Paired box protein Pax-6 (Homo sapiens) (UniProt P26367); assay: ATG_Pax6_CIS: Attagene CIS-FACTORIAL HepG2 Assay for human Paired Box 6 (PAX6) (AID 2282956); conditions: HepG2 CIS-FACTORIAL PAX6 reporter transcription, RNA readout; actives raise or lower the signal
# Method in brief: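 After twenty-four hours of chemical exposure, transfected HepG2 cells are harvested for RNA. Cis-promoter reporter transcripts are amplified, fluorescently labelled and sized by capillary electrophoresis, with gain and loss of signal scored against DMSO.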
# [10] = ATG_PXRE_CIS: Attagene CIS-FACTORIAL HepG2 Assay for human Pregnane X Receptor Element (PXRE) (AID 2282957); conditions: HepG2 Attagene CIS-FACTORIAL PXRE reporter, mRNA; actives raise or lower the signal
# Method in brief: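 Transiently transfected HepG2 cells were dosed and incubated for 24 h. RNA was then isolated, DNase-treated, reverse-transcribed and reporter sequences amplified. Labeled, HpaI-digested fragments were quantified by capillary electrophoresis against DMSO.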
# [11] = ATG_PPRE_CIS: Attagene CIS-FACTORIAL HepG2 Assay for human Peroxisome Proliferator-activated Response Element (PPRE) (AID 2282958); conditions: HepG2 PPRE cis-element reporter, Attagene transcription factor profiling; actives raise or lower the signal
# Method in brief: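 Read-out: fluorescent reporter mRNA fragments resolved by capillary electrophoresis after RT-PCR. HepG2 cells carried transiently transfected PPRE-driven cis reporter constructs and were dosed for 24 h; gain or loss of signal fitted relative to DMSO.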
# [12] = ATG_RORE_CIS: Attagene CIS-FACTORIAL HepG2 Assay for human RAR-related Orphan Receptor Element (RORE) (AID 2282959); conditions: HepG2 Attagene cis-factorial RORE reporter, mRNA; actives raise or lower the signal
# Method in brief: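 Readout: fluorescent reporter mRNA by RT-PCR plus capillary electrophoresis, 24 h after dosing transfected HepG2 cells. Endogenous transcription factor activity on a cis promoter element is measured. Gain or loss of signal fitted against DMSO.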
# [13] = ATG_Sox_CIS: Attagene CIS-FACTORIAL HepG2 Assay for human SRY-box transcription factor (SOX) (AID 2282960); conditions: HepG2 Attagene cis-factorial SOX reporter, mRNA; actives raise or lower the signal
# Method in brief: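 Read-out: fluorescent RT-PCR products of SOX1-linked reporter transcripts resolved by capillary electrophoresis, fitted bidirectionally against DMSO. Transiently transfected HepG2 cells, 24 h after chemical exposure, endogenous transcription factor activity.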
# [14] = target: Transcription factor Sp1 (Homo sapiens) (UniProt P08047); assay: ATG_Sp1_CIS: Attagene CIS-FACTORIAL HepG2 Assay for human Specificity Protein 1 (Sp1) (AID 2282961); conditions: HepG2 Sp1 cis-reporter transcription, actives raise or lower the signal
# Method in brief: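 Read-out: fluorescence of 6-FAM-labeled, HpaI-digested RT-PCR products separated by capillary electrophoresis. HepG2 cells carried transfected cis-element reporter units and were exposed to chemicals for 24 h; gain or loss of signal fitted relative to DMSO.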
# [15] = ATG_SREBP_CIS: Attagene CIS-FACTORIAL HepG2 Assay for human Sterol Regulatory Element Binding (SREBP) (AID 2282962); conditions: HepG2 Attagene cis-factorial SREBP reporter, mRNA; actives raise or lower the signal
# Method in brief: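 Twenty-four hours after chemical dosing of transfected HepG2 cultures, reporter RNA was converted to cDNA, amplified, end-labelled with 6-FAM and resolved by capillary electrophoresis. Responses were fitted relative to DMSO.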
# [16] = target: Signal transducer and activator of transcription 3 (Homo sapiens) (UniProt P40763); assay: ATG_STAT3_CIS: Attagene CIS-FACTORIAL HepG2 Assay for human Signal Transducer and Activator of Transcription 3 (STAT3) (AID 2282963); conditions: HepG2, Attagene cis-factorial STAT3 reporter transcription; actives raise or lower the signal
# Method in brief: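 HepG2 cells transiently transfected with cis-element-driven multiple reporter transcription units; after 24 h chemical exposure, reporter mRNA measured by RT-PCR, 6-FAM primer-extension labelling, HpaI digestion and capillary electrophoresis. Bidirectional fitting versus DMSO baseline.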
# [17] = ATG_TA_CIS: Attagene CIS-FACTORIAL HepG2 Assay for human TA Basal Promoter (AID 2282964); conditions: HepG2 Attagene CIS-factorial TA basal promoter reporter; actives raise or lower the signal
# Method in brief: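 HepG2 cells transiently transfected with multiplexed cis-promoter reporter units, dosed 24 h. Reporter mRNA measured by RT-PCR, 6-FAM labelling, HpaI digestion and capillary electrophoresis; bidirectional fit versus DMSO baseline, serving as background control.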
# [18] = ATG_TCF_b_cat_CIS: Attagene CIS-FACTORIAL HepG2 Assay for human T-Cell-Factor with beta-catenin (TCF/b-cat) (AID 2282965); conditions: HepG2 TCF/beta-catenin cis-reporter transcription, actives raise or lower the signal
# Method in brief: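 HepG2 cells transiently transfected with multiple cis-promoter-regulated reporter transcription units, so endogenous transcription factor activity is measured. Reporter mRNA read 24 hours after dosing by RT-PCR, fluorescent labelling and capillary electrophoresis; bidirectional fitting against DMSO.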
# [19] = ATG_GRE_CIS: Attagene CIS-FACTORIAL HepG2 Assay for human Glucocorticoid Response Elements (GRE) (AID 2282947); conditions: HepG2 GRE cis-reporter, Attagene multiplex mRNA; actives raise or lower the signal
# Method in brief: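 HepG2 cells transiently transfected with multiple cis-promoter reporter units measure endogenous TF activity; 24 h compound exposure. Reporter mRNA quantified by RT-PCR, FAM labelling, HpaI digestion and capillary electrophoresis; bidirectional fit vs DMSO baseline.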
# [20] = ATG_PBREM_CIS: Attagene CIS-FACTORIAL HepG2 Assay for human Phenobarbital-responsive Enhancer Module (PBREM) (AID 2282955); conditions: HepG2 PBREM cis-reporter, Attagene multiplexed transcription; actives raise or lower the signal
# Method in brief: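 Reporter mRNA read by RT-PCR, 6-FAM primer extension, HpaI digestion and capillary electrophoresis. Transfected HepG2 cells, 24 h compound exposure. Gain or loss of signal fitted bidirectionally relative to DMSO baseline.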
# Sequence of Hypoxia-inducible factor 1-alpha (Homo sapiens) (Q16665 whole entry, looked up): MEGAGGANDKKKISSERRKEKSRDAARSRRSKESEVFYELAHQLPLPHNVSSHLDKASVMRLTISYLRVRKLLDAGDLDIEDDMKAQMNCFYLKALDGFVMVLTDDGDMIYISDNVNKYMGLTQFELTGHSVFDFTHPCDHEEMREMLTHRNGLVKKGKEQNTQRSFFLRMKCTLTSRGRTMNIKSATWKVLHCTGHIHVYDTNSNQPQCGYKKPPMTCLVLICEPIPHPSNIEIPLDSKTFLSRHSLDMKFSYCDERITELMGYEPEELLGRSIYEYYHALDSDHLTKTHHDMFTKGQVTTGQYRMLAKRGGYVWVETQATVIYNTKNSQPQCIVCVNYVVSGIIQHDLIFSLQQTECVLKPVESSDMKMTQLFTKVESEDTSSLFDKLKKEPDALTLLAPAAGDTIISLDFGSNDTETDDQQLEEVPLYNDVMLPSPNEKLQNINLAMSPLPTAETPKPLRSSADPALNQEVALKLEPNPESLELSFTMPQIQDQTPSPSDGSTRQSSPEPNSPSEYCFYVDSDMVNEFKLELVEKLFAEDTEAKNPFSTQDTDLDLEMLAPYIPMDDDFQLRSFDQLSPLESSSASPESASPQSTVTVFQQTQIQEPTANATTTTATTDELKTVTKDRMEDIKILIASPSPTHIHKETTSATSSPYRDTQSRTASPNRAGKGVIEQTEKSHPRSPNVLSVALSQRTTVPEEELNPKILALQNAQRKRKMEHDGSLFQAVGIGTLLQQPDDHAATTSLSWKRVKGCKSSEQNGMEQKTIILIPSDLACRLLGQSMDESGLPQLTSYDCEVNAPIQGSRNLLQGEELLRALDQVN
# Sequence of Signal transducer and activator of transcription 3 (Homo sapiens) (P40763 whole entry, looked up): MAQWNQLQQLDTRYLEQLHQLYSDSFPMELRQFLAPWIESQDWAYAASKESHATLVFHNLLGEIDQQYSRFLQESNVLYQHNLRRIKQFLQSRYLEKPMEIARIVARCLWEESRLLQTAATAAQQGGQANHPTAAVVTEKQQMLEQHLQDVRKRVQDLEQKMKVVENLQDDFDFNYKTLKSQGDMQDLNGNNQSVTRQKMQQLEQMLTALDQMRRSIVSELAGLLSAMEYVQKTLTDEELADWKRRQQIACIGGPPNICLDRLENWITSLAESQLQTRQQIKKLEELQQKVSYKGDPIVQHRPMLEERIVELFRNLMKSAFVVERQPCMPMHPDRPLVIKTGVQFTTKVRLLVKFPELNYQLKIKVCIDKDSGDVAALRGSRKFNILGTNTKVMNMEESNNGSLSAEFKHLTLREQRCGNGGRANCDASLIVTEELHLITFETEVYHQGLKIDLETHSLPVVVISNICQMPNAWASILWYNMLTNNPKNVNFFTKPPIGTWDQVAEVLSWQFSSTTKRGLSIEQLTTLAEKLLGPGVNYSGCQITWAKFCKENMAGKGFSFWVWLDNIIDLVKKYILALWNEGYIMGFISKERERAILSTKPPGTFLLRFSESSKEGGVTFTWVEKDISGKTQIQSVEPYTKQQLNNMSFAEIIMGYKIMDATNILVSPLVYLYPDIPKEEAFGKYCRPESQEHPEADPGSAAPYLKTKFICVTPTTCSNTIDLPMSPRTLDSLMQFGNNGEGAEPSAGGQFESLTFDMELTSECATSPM
# Sequence of Hepatocyte nuclear factor 6 (Homo sapiens) (Q9UBC0 whole entry, looked up, the tested form may be a part): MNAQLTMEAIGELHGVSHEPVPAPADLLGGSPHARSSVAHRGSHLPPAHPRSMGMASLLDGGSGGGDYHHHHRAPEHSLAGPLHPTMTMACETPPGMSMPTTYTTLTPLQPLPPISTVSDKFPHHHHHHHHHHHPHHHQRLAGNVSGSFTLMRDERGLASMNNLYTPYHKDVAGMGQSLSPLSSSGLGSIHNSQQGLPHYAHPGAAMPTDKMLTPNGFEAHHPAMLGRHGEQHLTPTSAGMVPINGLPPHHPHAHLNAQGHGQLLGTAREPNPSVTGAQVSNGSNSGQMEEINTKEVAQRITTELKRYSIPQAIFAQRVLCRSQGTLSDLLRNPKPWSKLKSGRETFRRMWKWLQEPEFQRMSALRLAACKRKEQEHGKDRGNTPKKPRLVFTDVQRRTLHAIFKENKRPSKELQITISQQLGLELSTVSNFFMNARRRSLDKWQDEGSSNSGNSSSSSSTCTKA
# Sequence of Paired box protein Pax-6 (Homo sapiens) (P26367 whole entry, looked up): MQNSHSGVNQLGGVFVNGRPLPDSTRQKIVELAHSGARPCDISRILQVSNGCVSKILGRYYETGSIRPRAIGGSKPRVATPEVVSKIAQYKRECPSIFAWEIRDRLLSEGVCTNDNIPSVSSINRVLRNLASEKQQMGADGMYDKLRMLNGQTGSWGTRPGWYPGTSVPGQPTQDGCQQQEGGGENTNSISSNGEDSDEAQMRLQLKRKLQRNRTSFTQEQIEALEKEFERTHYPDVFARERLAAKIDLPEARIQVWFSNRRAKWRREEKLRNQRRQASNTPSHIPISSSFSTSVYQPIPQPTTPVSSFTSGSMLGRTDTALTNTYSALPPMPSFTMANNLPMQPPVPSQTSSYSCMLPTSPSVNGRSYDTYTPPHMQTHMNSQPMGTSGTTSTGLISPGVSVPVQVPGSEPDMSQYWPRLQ
# Sequence of Bile acid receptor (Homo sapiens) (Q96RI1 whole entry, looked up): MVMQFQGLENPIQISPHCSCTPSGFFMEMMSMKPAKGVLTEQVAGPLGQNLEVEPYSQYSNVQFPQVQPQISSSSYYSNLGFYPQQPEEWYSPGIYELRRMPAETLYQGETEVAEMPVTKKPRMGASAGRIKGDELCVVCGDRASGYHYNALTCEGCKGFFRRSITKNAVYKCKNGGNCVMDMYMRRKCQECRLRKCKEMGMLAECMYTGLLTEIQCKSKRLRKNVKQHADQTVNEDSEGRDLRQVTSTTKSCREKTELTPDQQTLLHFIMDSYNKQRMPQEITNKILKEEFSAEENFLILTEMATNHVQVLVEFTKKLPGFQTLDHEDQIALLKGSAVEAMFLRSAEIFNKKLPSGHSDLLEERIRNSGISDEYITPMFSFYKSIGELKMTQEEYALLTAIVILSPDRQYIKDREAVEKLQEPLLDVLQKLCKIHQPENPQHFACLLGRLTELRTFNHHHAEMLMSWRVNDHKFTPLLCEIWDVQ
# Sequence of Heat shock factor protein 1 (Homo sapiens) (Q00613 whole entry, looked up): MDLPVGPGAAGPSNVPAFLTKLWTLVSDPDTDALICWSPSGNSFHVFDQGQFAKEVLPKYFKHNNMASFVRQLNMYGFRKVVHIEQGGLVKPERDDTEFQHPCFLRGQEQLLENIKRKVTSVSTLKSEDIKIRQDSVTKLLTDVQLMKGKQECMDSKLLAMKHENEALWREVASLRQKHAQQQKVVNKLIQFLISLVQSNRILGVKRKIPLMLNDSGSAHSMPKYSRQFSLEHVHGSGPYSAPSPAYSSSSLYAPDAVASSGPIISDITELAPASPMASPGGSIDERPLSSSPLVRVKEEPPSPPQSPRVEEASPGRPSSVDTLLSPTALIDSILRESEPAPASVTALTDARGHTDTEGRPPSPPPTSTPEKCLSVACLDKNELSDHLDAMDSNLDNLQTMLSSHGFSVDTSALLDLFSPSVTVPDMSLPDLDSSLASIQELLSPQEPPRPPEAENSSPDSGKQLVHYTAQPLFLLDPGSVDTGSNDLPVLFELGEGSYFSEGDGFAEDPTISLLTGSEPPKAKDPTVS
# Sequence of Transcription factor Sp1 (Homo sapiens) (P08047 whole entry, looked up): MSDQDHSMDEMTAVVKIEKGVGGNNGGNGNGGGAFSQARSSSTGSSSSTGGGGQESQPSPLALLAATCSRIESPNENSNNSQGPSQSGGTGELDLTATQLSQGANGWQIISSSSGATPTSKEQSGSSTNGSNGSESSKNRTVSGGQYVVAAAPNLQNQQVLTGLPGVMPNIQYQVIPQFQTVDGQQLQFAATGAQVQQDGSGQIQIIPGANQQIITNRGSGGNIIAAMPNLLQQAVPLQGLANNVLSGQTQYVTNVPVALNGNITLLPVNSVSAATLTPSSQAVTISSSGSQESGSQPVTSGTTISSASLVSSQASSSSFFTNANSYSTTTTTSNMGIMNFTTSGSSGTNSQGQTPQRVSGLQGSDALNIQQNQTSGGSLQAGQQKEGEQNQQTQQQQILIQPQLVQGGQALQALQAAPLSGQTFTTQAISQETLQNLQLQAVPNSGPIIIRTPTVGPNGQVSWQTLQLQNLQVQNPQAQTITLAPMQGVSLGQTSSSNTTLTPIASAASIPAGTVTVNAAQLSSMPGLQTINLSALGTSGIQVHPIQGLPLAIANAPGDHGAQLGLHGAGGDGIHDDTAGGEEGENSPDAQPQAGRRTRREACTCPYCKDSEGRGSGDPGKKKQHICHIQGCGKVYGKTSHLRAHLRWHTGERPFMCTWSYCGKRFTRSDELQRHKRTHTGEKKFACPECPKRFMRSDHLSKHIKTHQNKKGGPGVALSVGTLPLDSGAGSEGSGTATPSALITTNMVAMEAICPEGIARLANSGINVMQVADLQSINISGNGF
smiles,measurement,setting,value
CNCCO,outcome,[1],inactive
same,outcome,[2],inactive
same,outcome,[3],inactive
same,outcome,[4],inactive
same,outcome,[5],inactive
same,outcome,[6],inactive
same,outcome,[7],inactive
same,outcome,[8],inactive
same,outcome,[9],inactive
same,outcome,[10],inactive
same,outcome,[11],inactive
same,outcome,[12],inactive
same,outcome,[13],inactive
same,outcome,[14],inactive
same,outcome,[15],inactive
same,outcome,[16],inactive
same,outcome,[17],inactive
same,outcome,[18],inactive
COc1cc2ncnc(Nc3cccc(Cl)c3)c2cc1OC,outcome,[1],inactive
same,AC50,[2],5.56 µM (active)
same,outcome,[4],inactive
same,AC50,[5],11.4 µM (active)
same,AC50,[8],20.1 µM (active)
same,AC50,[9],25 µM (active)
same,outcome,[10],inactive
same,outcome,[11],inactive
same,outcome,[12],inactive
same,outcome,[13],inactive
same,outcome,[14],inactive
same,outcome,[15],inactive
same,outcome,[16],inactive
same,AC50,[17],9.84 µM (active)
same,AC50,[18],6.77 µM (active)
ClCCCl,outcome,[19],inactive
same,outcome,[2],inactive
same,outcome,[3],inactive
same,outcome,[4],inactive
same,outcome,[5],inactive
same,outcome,[6],inactive
same,outcome,[7],inactive
same,outcome,[8],inactive
same,outcome,[20],inactive
same,outcome,[9],inactive
same,outcome,[10],inactive
same,outcome,[11],inactive
same,outcome,[12],inactive
same,outcome,[13],inactive
same,outcome,[14],inactive
same,outcome,[15],inactive
same,outcome,[16],inactive
same,outcome,[17],inactive
same,outcome,[18],inactive
CC(=O)/C=C/C1=C(C)CCCC1(C)C,outcome,[1],inactive
same,outcome,[2],inactive
same,outcome,[3],inactive
same,outcome,[4],inactive
same,outcome,[5],inactive
same,outcome,[6],inactive
same,outcome,[7],inactive
same,outcome,[8],inactive
same,outcome,[9],inactive
same,AC50,[10],1.42 µM (active)
same,outcome,[12],inactive
same,outcome,[13],inactive
same,outcome,[14],inactive
same,outcome,[16],inactive
same,outcome,[17],inactive
same,outcome,[18],inactive
